# PvdQ acylase: P. aeruginosa PvdQ acylase inhibitors, primary screen, biochemical, fluorescence, plate reader and imaging, single point | PvdQ acylase [Pseudomonas aeruginosa LESB58] | purified PvdQ acylase | inhibition, % at 10 µM | 340,000 compounds, 0.063% hits; in the data active = inhibition above about 30%, passing the limit was not always enough;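 note: 0% = vehicle neutral wells and 100% = reference inhibitor wells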
# Rtt109 Vps75: inhibitors of C. albicans Rtt109/Vps75 HAT, primary screen, biochemical, ThioGlo CoA-SH fluorescence, plate reader; Histone acetyltransferase RTT109 (Candida albicans (strain SC5314 / ATCC MYA-2876)), …; purified Rtt109/Vps75, 4 h; inhibition, % at 34.9 µM; 330,000 compounds, 0.16% hits; AID 540336, 2011;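 active = inhibition of at least 50% in every replicate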
# ERp5 block: inhibitors of ERp5-driven insulin aggregation, primary screen, biochemical, turbidity, absorbance 650 nm, single point. Protein disulfide-isomerase A6 (Homo sapiens), Q15084. 90 min. inhibition, % at 9.99 µM. 350,000 compounds, 0.05% hits. AID 651711, 2012;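 active = mean replicate inhibition above about 25%, with every replicate also reaching it, limit read from the data, passing the limit was not always enough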
# PDI turbidity: inhibitors of human PDI, primary screen, biochemical, turbidity, single point, plate reader. 350,000 compounds, 0.052% hits. inhibition, % at 10 µM. Protein disulfide-isomerase (Homo sapiens), P07237. PDI insulin aggregation turbidity, A650, 90 min;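 active = mean inhibition across replicates of 30% or more, whatever share of single replicates reach that level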
# Target sequence (P07237 whole entry, looked up): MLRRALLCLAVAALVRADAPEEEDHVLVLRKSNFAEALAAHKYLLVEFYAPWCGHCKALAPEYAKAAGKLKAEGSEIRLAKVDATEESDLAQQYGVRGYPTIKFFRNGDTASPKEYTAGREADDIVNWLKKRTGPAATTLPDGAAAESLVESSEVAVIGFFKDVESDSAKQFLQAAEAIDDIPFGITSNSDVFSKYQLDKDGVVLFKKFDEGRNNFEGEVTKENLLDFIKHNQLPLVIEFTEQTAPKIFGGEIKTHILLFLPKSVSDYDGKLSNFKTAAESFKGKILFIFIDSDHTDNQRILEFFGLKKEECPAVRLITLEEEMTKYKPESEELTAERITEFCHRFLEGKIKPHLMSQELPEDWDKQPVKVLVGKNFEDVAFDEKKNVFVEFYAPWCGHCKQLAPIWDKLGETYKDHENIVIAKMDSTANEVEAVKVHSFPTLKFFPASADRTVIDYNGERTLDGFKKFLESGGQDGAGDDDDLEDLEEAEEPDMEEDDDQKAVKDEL
# Efflux pump inh: inhibitors of Candida efflux pumps in yeast, primary screen, S. cerevisiae, Nile Red, multiplex | 330,000 compounds, 0.44% hits | inhibition, % at 10 µM | AID 485275, 2010 | S. cerevisiae Candida pump triplex;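 active = plate passing quality check with inhibition over a set limit, or well fluorescence over plate mean plus 4 SD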;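 note: Nile Red retained in pooled yeast measured as flow cytometry median fluorescence; 0% = buffer negative control and 100% = Enniatin B positive control; higher means more Nile Red kept so more efflux inhibition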
# Yeast cmpd fluor: counter-screen for efflux pump inhibitors: compound fluorescence; S. cerevisiae AD/pABC3, flow cytometry; AID 588517; 1,700 compounds, 4% hits; shares compounds with Efflux pump inh; fluorescence ratio to DMSO, % at 10 µM;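 active = fluorescence ratio to DMSO above its plate's cutoff, the plate mean ratio plus 5 SD, cut at about 210% in these data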;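 note: unstained yeast with no Nile Red so the signal is compound autofluorescence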
# CaMdr1 efflux inh: inhibitors of Candida albicans Mdr1 efflux, confirmation, flow cytometry, singleplex, Cherry Pick1 set. shares compounds with Efflux pump inh. S. cerevisiae AD/CaMDR1, Nile Red efflux. inhibition, % at 10 µM. 1,700 compounds, 1% hits; in the data active = inhibition above about 26%;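 note: 0% = DMSO vehicle and 100% = reference inhibitor; higher means more Nile Red retained so more efflux inhibition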
# CaCdr2 efflux inh: inhibitors of Candida albicans Cdr2 efflux pump, confirmation, S. cerevisiae AD/CaCDR2, flow cytometry, cherry pick 1, singleplex; shares compounds with Efflux pump inh; Nile Red retention; Nile Red retention ratio vs DMSO, % at 10 µM; 1,700 compounds, 4% hits; AID 588520, 2011; in the data active = Nile Red retention ratio vs DMSO above about 190%;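 note: higher ratio means more blocking of Cdr2 efflux of the dye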
# Cdr1 pump inh: inhibitors of Candida albicans Cdr1 efflux pump, confirmation, S. cerevisiae AD/CaCDR1, flow cytometry, cherry pick 1, singleplex; 1,700 compounds, 1% hits; shares compounds with Efflux pump inh; inhibition, % at 10 µM; Nile Red efflux;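 active = inhibition above the screen-wide mean plus twice its standard deviation, cut at about 32% in these data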
# * hit, by the source's call; · = no result shown. Only some compounds are listed: those with a hit (about 0.54% of all), similar ones and a draw of the others.
SMILES,PvdQ acylase,Rtt109 Vps75,ERp5 block,PDI turbidity,Efflux pump inh,Yeast cmpd fluor,CaMdr1 efflux inh,CaCdr2 efflux inh,Cdr1 pump inh
O=C(O)c1ccccc1NS(=O)(=O)c1cccc(C(F)(F)F)c1,2,0,·,0,0,·,·,·,·
CN1CCCC1CCNc1ccc2sc3ccccc3c(=O)c2c1 (stereo not given),9,20,-4,-4,2.0*,254*,1,96,1
COC(=O)c1sc(NC(=O)CSc2nnc(Cn3nnc4ccccc43)n2C)nc1C,-1,4,9,3,14*,105,0,94,0
CSc1cc(N2CCOCC2)nc(-c2ccccc2Cl)n1,-7,2,-1,6,1,91,0,103,0
O=C(C[C@@H]1C=C[C@H](NC(=O)Nc2cc(F)ccc2F)[C@@H](CO)O1)NCc1ccccn1,·,·,-11,·,·,·,·,·,·
O=C(O)c1ccccc1NS(=O)(=O)c1cccc2nsnc12,-2,2,-5,-2,0.7*,100,0,98,0
Cc1ccc(S(=O)(=O)O/N=C2\CCCc3ccccc32)cc1,-10,-3,·,-3,0,·,·,·,·
CC(=O)c1c(-c2ccccc2)[nH]c2ccccc12,25,6,-3,-4,0,·,·,·,·
CC(C)NC(=O)N1CC2(C1)[C@@H](c1ccccc1)[C@@H](CO)N2CCC(F)(F)F,·,·,-1,·,·,·,·,·,·
CCOc1ccc(/C=c2\sc3nc(-c4ccco4)nn3c2=O)cc1OCC,-7,8,·,-2,0,115,0,103,0
C[C@H]1CN([C@@H](C)CO)C(=O)c2cccc(NC(=O)Nc3ccc4c(c3)OCO4)c2O[C@@H]1CN(C)C(=O)Nc1ccc2c(c1)OCO2,·,·,-5,·,·,·,·,·,·
CO[C@H]1CN(C)C(=O)c2cc(NC(=O)C3CC3)ccc2OC[C@@H](C)N(C(=O)c2ccccc2F)C[C@H]1C,·,·,-5,·,·,·,·,·,·
C=CCn1c(=O)[nH]c2nc3cc(N=CN(C)C)c(C)cc3nc2c1=O,-16,8,-1,2,1.7*,147,0,87,0
Cc1cc(Cl)ccc1NC(=O)CSc1nnc(-c2ccncc2)n1Cc1ccco1,-3,2,·,0,0,·,·,·,·
COc1ccc(-c2nc(Cn3c(SCc4ccc(C)cc4)nc4ccncc43)c(C)o2)cc1OC,1,-4,-6,·,0.4*,103,0,102,0
NS(=O)(=O)c1ccc(NC(=S)N2CCN(c3ccccc3)CC2)cc1,5,1,·,-6,3.6*,104,0,99,0
CNc1nc2[nH]c(=O)c3c(c2s1)OC(N)=C(C#N)C3c1ccccc1 (stereo not given),-2,-8,·,2,9.7*,117,0,96,0
COCC(=O)Nc1ccc2c(c1)C(=O)N(C)C[C@H](OC)[C@H](C)CN(C(=O)C1CCCC1)[C@H](C)CO2,·,·,2,·,·,·,·,·,·
O=C(NCCN1CCOCC1)c1cc(-c2ccc(F)cc2)nc2ccccc12,0,4,2,-13,0,·,·,·,·
Cc1ccccc1Cn1c(=O)n(Cc2ccco2)c(=O)c2ccccc21,0,6,·,-7,0,·,·,·,·
CC1O[C@@H](OC2C(COC3OC(CO)C(O)[C@H](O)C3O)OC(OC3CC[C@]4(C)C(CC[C@@]5(C)[C@@H]4CC=C4[C@@H]6CC(C)(C)CC[C@]6(CO)C(O)C[C@]45C)C3(C)C)C(O)C2O)C(O)C(O)C1O (stereo not given in full),-14,17,6,-9,1,·,·,·,·
O=C(Cn1c2ccc(F)cc2c2nc3n(c(=O)c21)CCS3)Nc1ccccc1F,·,·,·,·,0.4*,480*,1,120,1

# Compound activity as filed in PubChem.
